# Data reported in PubChem BioAssay (Tox21).
# Values joined by “and” are separate entries in the source; they are usually repeats but may differ in a detail not shown here. Equal values may be shown once. Records with an inconclusive call do not appear. Where a call stands in place of a potency, no number is given. The source holds several records for some structures; these can differ, active in one and inactive in another. Active and inactive are the calls of the source. Calls follow the shape of the dose curve; as a rule, active = well fitted cell-killing curve with a large enough effect in the repeat runs (not every such curve was filed as active); inconclusive = weak or mixed curves, or effect the other way; inactive = no such curve, though single readings can be large or run the other way.
# Assay: qHTS assay to identify small molecule antagonists of the estrogen related receptor signaling pathway with the pleiotropic PPARgamma coactivator (PGC) from Tox21 10K library - cell viability counter screen (AID 1224840); also: nearly all actives have a fitted effect of over 40% in size
# Conditions: PGC/ERR reporter cells viability, CellTiter-Fluor, 17.5 h; series mostly up to 92.4 µM
# From the text: National Center for Advancing Translational Sciences [NCATS]
# NIH Chemical Genomics Center [NCGC]
# U.S. Environmental Protection Agency [EPA]
# National Institutes of Environmental Health Sciences [NIEHS]
# National Toxicology Program [NTP]
# U.S. Food and Drug Administration [FDA]
# Estrogen related receptors (ERRs), the first orphan nuclear receptors discovered, play an important role in the control of cellular energy metabolism. ERRs are required for high-energy production in response to the environmental challenges. The pleiotropic PPARgamma coactivator (PGC) is a major partner of ERR and a key regulator in energy homeostasis. Together they have been implicated in the etiology of metabolic disorders such as Type 2 diabetes and metabolic syndrome. ERR-alpha was also identified as an adverse marker for breast cancer progression; ERR-alpha-positive tumors have a poor prognosis. To screen and to identify environmental compounds that perturb the ERR and PGC/ERR signaling pathways could provide valuable information for potential therapeutic or preventive measures in the treatment of metabolic disease. To differentiate true PGC/ERR antagonists or agonist from cytotoxic substances, the assay is multiplexed with cell viability assay.
# Tox21 Assay Protocol Summary:
# The PGC/ERR cells were dispensed at 2,000 cells/5 ul/well in 1536-well white plates using a Multidrop dispenser. After the assay plates were incubated at a 37 C/5% CO2 incubator for 6 hours, 23 nL of compounds dissolved in DMSO, positive and negative controls or DMSO only was transferred to the assay plate by a pin tool. The plates were incubated at 37 C for 17.5 hours. 1 ul/well of CellTiter-Fluor reagent was added into the assay plates using a Flying Reagent Dispenser. After 30-minute incubation at 37 C/5% CO2, the fluorescence intensity in the plates was measured using a ViewLux plate reader.
# Potency is read from the fitted curve at half-maximal effect.
row,Compound,Potency
1,Nc1nc(N)c2nc(-c3ccccc3)c(N)nc2n1,inactive
2,C[n+]1ccn(CCO)c1,inactive
3,COc1ccccc1[N+](=O)[O-],inactive
4,CC/C(C)=N/O,inactive
5,CC(=O)OC/C=C(\C)CCC=C(C)C,inactive
6,CCn1cc(C(=O)O)c(=O)c2cc3c(cc21)OCO3,inactive
7,CCCCCCC(=O)O,inactive
8,CC(=O)C(C)C,inactive
9,NC(=O)c1ncn([C@@H]2O[C@H](CO)[C@@H](O)[C@H]2O)n1,inactive
10,OCC(CO)(CO)CO,inactive
11,OCC(O)CS (stereo not given),inactive
12,COCN(COC)c1nc(N(COC)COC)nc(N(COC)COC)n1,inactive
13,CCCOC(=O)NCCCN(C)C,inactive
14,C=C1C[C@]23C[C@@]1(O)CC[C@H]2[C@@]12C=C[C@H](O)[C@@](C)(C(=O)O1)[C@H]2[C@@H]3C(=O)O,inactive
15,CCCCCNCCCCC,inactive
16,O=C1OC(=O)c2c(Cl)c(Cl)c(Cl)c(Cl)c21,inactive
17,CC[N+](CC)(CC(=O)Nc1c(C)cccc1C)Cc1ccccc1,inactive
18,O=C(NCC1CCCCN1)c1cc(OCC(F)(F)F)ccc1OCC(F)(F)F (stereo not given),inactive
19,O=[N+]([O-])c1cc(C(F)(F)F)ccc1Cl,inactive
20,Cc1ccncc1,inactive

row,Compound,Potency
1,Oc1ccc(Cc2ccccc2O)cc1,inactive
2,CCCCCCCCCCCC(=O)N(C)CC(=O)O,inactive
3,CCCCCCCCCCCCCC(=O)O,inactive
4,O=c1n(CCCN2CCN(c3cccc(Cl)c3)CC2)nc2ccccn12,inactive
5,CCc1cccc(O)c1,inactive
6,c1cnc2c(c1)ccc1cccnc12,2.76 µM (active) and 2.73 µM (active)
7,CC1(C)C(=O)N(Cl)C(=O)N1Cl,inactive
8,COC(=O)/C=C\C(=O)OC,inactive
9,CC1=CC(=O)CC(C)(C)C1,28.1 µM (active) and inactive
10,CC(=O)OCc1ccc2c(c1)OCO2,inactive
11,Cc1ccc(C)c(S(=O)(=O)O)c1,inactive
12,CC(=O)OCCC(C)C,inactive
13,C=C(C)CC(C)(C)C,inactive
14,COc1ccc2cc3[n+](cc2c1OC)CCc1cc2c(cc1-3)OCO2,inactive
15,Brc1ccc(Oc2ccc(Br)cc2)cc1,inactive
16,NCCNCCNCCN,inactive
17,CCN(CC)CCNC(=O)c1ccc(N)cc1,inactive
18,OC1CCCCC1,inactive
19,CCCCCCCC(=O)O,inactive
20,Cc1cccc(C)c1[N+](=O)[O-],inactive
